A number with no mark means an inactive call. Results filed as inconclusive are left out. Active and inactive are the calls of the source. Unless noted, calls follow the shape of the dose curve; as a rule, active = well fitted curve in the direction sought with a large enough effect; inconclusive = small, poorly fitted or top-dose-only effect, or another doubt; inactive = no such curve, though single readings can be large; an effect the other way counts as inactive or inconclusive.

Here are results for 13 compounds from PubChem BioAssay (NCATS).

The nature of assay [1]: Stat Signaling Pathway (AID 446; active = well fitted curve in either direction with a large enough effect, not every such curve was filed as active;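 also: ME-180 cervical cancer cells given 40 pM IL-6 alongside compound; SIE-controlled beta-lactamase reporter measured as 460/530 nm FRET emission ratio; % is scaled to controls: 0 for no effect and ±100 for the full control effect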). The gist of the method:
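Compound effects on IL-6-induced STAT reporter activity were measured in ME-180 cells. After overnight culture, cells were co-treated with 40 pM IL-6 for 5 hrs before beta-lactamase substrate loading at room temperature.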

Assay [2] deals with Glucocorticoid receptor (Homo sapiens) (UniProt P04150). The assay is described as follows: GR-GFP Redistribution (AID 450;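 active = compounds whose dose series gives a full or clear partial fitted curve of increased nuclear translocation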; also: potency is read from the fitted curve at half-maximal effect). The conditions noted are these: U2OS GR-GFP nuclear translocation, laser cytometry, 2 h.
The target in assay [3] is Mitogen-activated protein kinase 10 (Mus musculus) (UniProt Q61831). The assay can be described thus: JNK3 AlphaScreen Assay (AID 530; active = well fitted curve in either direction with a large enough effect, not every such curve was filed as active;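 also: kinase came from lysate of stimulated human HepG2 cells; signal reports phosphorylation of biotinylated GST-cJun 1-79 at Ser73 with 10 µM ATP; series mostly up to about 57 µM; % is scaled to controls: 0 for no effect and ±100 for the full control effect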). In outline: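 HepG2 lysate (IL-1b/TNFa pre-activated) + biotin-GST-cJun 1-79 + anti-pSer73 cJun; cpd titration, 15 min RT; ATP 10 uM start; Tris pH 7.6, MgCl2, DTT, vanadate; beads in EDTA buffer; AlphaScreen.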
A general note: Bead proximity is the source of the signal in Alpha formats.

The target of assay [4] is Ubiquitin carboxyl-terminal hydrolase 1 (Homo sapiens) (UniProt O94782). The assay is described as follows: Inhibitors of USP1/UAF1: Pilot qHTS (AID 504865).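 Also: rhodamine fluorescence freed from ubiquitin-rhodamine substrate followed over time; top concentration of the series differs between compounds; % is scaled to controls: 0 for no effect and ±100 for the full control effect; nearly all actives have a fitted effect of over 35% in size.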 In outline:
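Deubiquitinase activity followed as kinetic rhodamine fluorescence release from 150 nM Ub-Rho. 1 nM USP1/UAF1 with compound, after 15 min room-temperature preincubation, in HEPES pH 7.8 buffer containing TCEP, EDTA, BSA and Tween-20.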

Assay [5] deals with Dual specificity protein kinase CLK4 (Homo sapiens) (UniProt Q9HAZ1). The assay can be described thus: qHTS Assay for Inhibitors of CDC-like Kinase 4 (ADP-FP Assay) (AID 1795). Also: nearly all actives have a fitted effect of over 60% in size. Also: potency is read from the fitted curve at half-maximal effect. In outline: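 Kinase activity was measured as ADP production using Transcreener orange tracer (4 nM) and ADP antibody (1 ug/mL) fluorescence polarization, with ADP calculated from a calibration curve. The 1 h reaction contained 6.25 nM Clk4, 1 uM ATP and 100 uM RS peptide at pH 7.5 with Mg2+.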
(In general: Quantitative high-throughput screening tests each substance at several concentrations.)

The nature of assay [6]: Viability counterscreen for antagonist of constitutive androstane receptor (CAR) against the NCATS DSHEA and TCM libraries (AID 1794837).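 Also: compound exposure lasted 24 h before viability reading; 0% is about no effect.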 In outline: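 Viability was measured by CellTiter-Fluor fluorescence (405/540 nm, 1 hr) in HepG2-CYP2B6-hCAR cells. Cells were co-treated 24 hr with 48 uM CITCO (final), antagonist mode, and test substances.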
Assay [7] in a line: Viability counterscreen for agonist of constitutive androstane receptor (CAR) against the NCATS DSHEA and TCM libraries (AID 1794838). Also: 0% is about no effect. In outline: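 Cell viability, from CellTiter-Fluor fluorescence (405/540 nm), was scored after a 24 h, 37C exposure of HepG2 cells carrying CYP2B6 reporter and hCAR to test substances in presence of 0.75 uM PK11195.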
In general terms: The purpose of a counterscreen is to sort out artefacts and off-target activity.

In assay [8] the target is Nuclear receptor subfamily 1 group I member 3 (Homo sapiens) (UniProt Q14994). The assay is described as follows: Primary qHTS for agonist of constitutive androstane receptor (CAR) against the NCATS DSHEA and TCM libraries (AID 1794839).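 Also: HepG2 cells expressing human CAR with a CYP2B6 reporter plus PK11195 antagonist; 0% is about no effect.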 In outline:
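Agonist mode in presence of hCAR antagonist PK11195 (0.75 µM final): test substances, 24 h, 37 °C, on HepG2-CYP2B6-hCAR cells. Same-well readouts: fluorescence viability, then ONE-Glo luminescence; CITCO as reference agonist.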

Assay [9] in a line: HepG2 viability counterscreen (readout 2: ATP content) against the NCATS DSHEA and TCM libraries (AID 1794840).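 Also: HepG2 cells exposed to substances for about 24 h; 0% is about no effect.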 In outline: (§1)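 Readout 1: cellular protease activity, GF-AFC substrate (25 uM final, 30 min, fluorescence 380/510 nm). Readout 2: ATP content by CellTiter-Glo luminescence after 30 min at RT. Both follow ~24 h exposure of HepG2 cells (1,000/well) to substances.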
Assay [10] is described as follows: HepG2 viability counterscreen (readout 1: protease activity) against the NCATS DSHEA and TCM libraries (AID 1794841).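 Also: cells exposed to compounds for about 24 h before the protease read; 0% is about no effect.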 The gist of the method:
as §1

Assay [11] deals with Cytochrome P450 2D6 (Homo sapiens) (UniProt P10635). The assay can be described thus: qHTS for inhibitors of CYP2D6 against the NCATS DSHEA and TCM libraries (AID 1919972). Also: potency is read from the fitted curve at half-maximal effect. The gist of the method: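 qHTS, concentration–response format with most substances from 19.5 nM. CYP2D6 + pro-luciferin substrate, 15 min with compound, then 1x NADPH regen, 30–45 min RT dark. Glo detection 30 min, luminescence. Quinidine control.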

Assay [12] addresses Cytochrome P450 2C9 (Homo sapiens) (UniProt P11712). The assay can be described thus: qHTS for inhibitors of CYP2C9 against the NCATS DSHEA and TCM libraries (AID 1919973). Also: potency is read from the fitted curve at half-maximal effect. The gist of the method: (§2)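 Substances were tested against enzyme with a pro-luciferin substrate; minus-enzyme wells served as background. After NADPH-initiated oxidation (30-45 min, RT), light was generated with P450-Glo reagent.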

Assay [13] can be described thus: KB-3-1 P-gp reporter qHTS against the NCATS DSHEA and TCM libraries (AID 1919975). Also: 0% is about no effect. In outline: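 Cell viability by CellTiter-Glo luminescence following ~72 h compound exposure (concentration-response). Uses parental, non-P-gp-overexpressing KB-3-1 line, 500 cells/well in DMEM/10% FBS, attached ~4 h before dosing.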
Assay [14] addresses Cytochrome P450 1A2 (Homo sapiens) (UniProt P05177). The assay is described as follows: qHTS for inhibitors of CYPIA2 against the NCATS DSHEA and TCM libraries (AID 1919976). Also: potency is read from the fitted curve at half-maximal effect. The gist of the method: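 Luminescence read-out: pro-luciferin converted to D-luciferin by CYP1A2, detected with P450-Glo reagent after 30 min RT. Enzyme plus substrate got compounds for 15 min RT; NADPH regeneration solution (final 1x) started a 30-45 min reaction, light-protected.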

The nature of assay [15]: qHTS Counterscreen for compound interference against the NCATS DSHEA and TCM libraries (AID 1919978).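 Also: compounds preincubated with 1 µM D-luciferin or buffer before detection reagent; % of control where 0% means no effect.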 The conditions noted are these: firefly luciferase detection reagent interference, luminescence. The gist of the method:
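With 1 uM D-luciferin or phosphate buffer only, compounds at final 19.5 nM–39.8 uM were incubated for 15 min at room temperature. Luciferase detection reagent was then added, and luminescence was measured after a further 30 min at room temperature.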

Assay [16] is described as follows: Dual reporter qHTS for agonist of Pregnane X Receptor (hPXR) against the NCATS DSHEA and TCM libraries: Fluorescence readout (AID 1920058). Also: 0% is about no effect. The gist of the method:
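Fluorescence read-out for cell viability: CellTiter-Fluor, 1 h at 37 °C, Ex/Em 405/540 nm. This followed ~24 h treatment of hPXR-Luc HepG2 cells with substances in agonist mode.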

For assay [17], the target named is Nuclear receptor subfamily 1 group I member 2 (Homo sapiens) (UniProt O75469). The assay is described as follows: Dual reporter qHTS for agonist of Pregnane X Receptor (hPXR) against the NCATS DSHEA and TCM libraries: Luminescence readout (AID 1920059). Also: 0% is about no effect. The gist of the method: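 hPXR-Luc HepG2 cells, 2000/well in 5% charcoal-stripped FBS medium, attached 5 h, then exposed 24 h at 37C to compounds. Viability by CellTiter-Fluor, then luciferase luminescence with ONE-Glo.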

Assay [18] has the same target. The assay can be described thus: Dual reporter qHTS for antagonist of Pregnane X Receptor (hPXR) against the NCATS DSHEA and TCM libraries: Luminescence Readout (AID 1920060).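 Also: HepG2 cells carrying hPXR luciferase reporter stimulated with rifampicin at 2 µM; 0% is about no effect.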 In outline: (§3)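 Antagonist mode: rifampicin 2 uM final co-added with compounds to hPXR-LucHepG2 cells for 24 h at 37C. Viability by CellTiter-Fluor, Ex/Em 405/540 nm, 1 h; reporter by ONE-Glo luminescence.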

Assay [19] in a line: Dual reporter qHTS for antagonist of Pregnane X Receptor (hPXR) against the NCATS DSHEA and TCM libraries: Fluorescence Readout (AID 1920061). Also: 0% is about no effect. The gist of the method:
as §3

Assay [20] has as its target Cytochrome P450 3A4 (Homo sapiens) (UniProt P08684). The assay is described as follows: qHTS for inhibitors of CYP3A4 against the NCATS DSHEA and TCM libraries (AID 1919971). Also: potency is read from the fitted curve at half-maximal effect. The gist of the method:
as §2

Nuclear receptor subfamily 1 group I member 2 (Homo sapiens), sequence (O75469 whole entry, looked up): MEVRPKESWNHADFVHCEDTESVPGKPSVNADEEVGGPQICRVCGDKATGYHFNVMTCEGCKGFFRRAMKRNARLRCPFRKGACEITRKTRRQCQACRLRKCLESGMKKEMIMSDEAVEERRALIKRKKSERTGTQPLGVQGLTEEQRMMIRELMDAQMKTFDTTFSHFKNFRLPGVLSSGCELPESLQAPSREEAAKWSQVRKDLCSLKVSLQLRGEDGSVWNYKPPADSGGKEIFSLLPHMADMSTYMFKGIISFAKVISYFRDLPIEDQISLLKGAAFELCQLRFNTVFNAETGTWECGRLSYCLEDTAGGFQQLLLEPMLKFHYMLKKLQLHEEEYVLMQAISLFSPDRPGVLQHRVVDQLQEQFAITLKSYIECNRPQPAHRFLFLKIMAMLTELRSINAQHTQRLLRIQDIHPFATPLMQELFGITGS
Ubiquitin carboxyl-terminal hydrolase 1 (Homo sapiens), sequence (O94782 whole entry, looked up): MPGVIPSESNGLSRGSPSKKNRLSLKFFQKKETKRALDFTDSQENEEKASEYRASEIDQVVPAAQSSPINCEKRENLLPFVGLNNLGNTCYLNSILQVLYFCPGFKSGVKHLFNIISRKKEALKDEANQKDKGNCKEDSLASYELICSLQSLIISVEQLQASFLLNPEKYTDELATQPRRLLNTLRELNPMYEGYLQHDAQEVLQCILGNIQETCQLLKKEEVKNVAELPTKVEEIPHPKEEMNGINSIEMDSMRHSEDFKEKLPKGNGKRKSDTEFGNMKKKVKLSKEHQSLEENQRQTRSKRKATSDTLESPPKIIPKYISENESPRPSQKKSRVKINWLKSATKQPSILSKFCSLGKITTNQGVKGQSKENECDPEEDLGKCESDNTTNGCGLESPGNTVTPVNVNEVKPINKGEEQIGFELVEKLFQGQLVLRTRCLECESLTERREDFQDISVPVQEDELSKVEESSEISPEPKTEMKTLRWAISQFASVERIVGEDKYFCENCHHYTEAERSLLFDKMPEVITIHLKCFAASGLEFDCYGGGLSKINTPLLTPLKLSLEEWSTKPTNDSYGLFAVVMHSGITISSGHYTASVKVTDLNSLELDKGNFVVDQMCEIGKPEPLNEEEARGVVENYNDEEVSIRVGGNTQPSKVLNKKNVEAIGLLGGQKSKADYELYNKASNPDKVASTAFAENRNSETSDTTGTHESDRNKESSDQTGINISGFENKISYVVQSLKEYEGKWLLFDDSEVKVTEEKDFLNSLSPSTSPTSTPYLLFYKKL
Cytochrome P450 1A2 (Homo sapiens), sequence (P05177 whole entry, looked up): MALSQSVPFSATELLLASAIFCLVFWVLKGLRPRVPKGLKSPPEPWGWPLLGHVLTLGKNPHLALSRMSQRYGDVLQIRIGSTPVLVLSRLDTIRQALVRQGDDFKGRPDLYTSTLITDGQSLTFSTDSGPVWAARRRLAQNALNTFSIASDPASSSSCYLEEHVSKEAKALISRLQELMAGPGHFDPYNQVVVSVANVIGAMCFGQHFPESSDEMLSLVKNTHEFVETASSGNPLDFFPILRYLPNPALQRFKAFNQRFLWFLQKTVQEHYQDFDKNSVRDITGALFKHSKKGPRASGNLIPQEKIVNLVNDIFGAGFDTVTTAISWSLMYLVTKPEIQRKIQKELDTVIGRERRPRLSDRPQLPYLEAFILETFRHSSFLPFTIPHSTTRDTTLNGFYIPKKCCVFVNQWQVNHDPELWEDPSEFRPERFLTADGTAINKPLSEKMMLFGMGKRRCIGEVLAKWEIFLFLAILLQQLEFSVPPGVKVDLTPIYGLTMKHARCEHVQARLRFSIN
Nuclear receptor subfamily 1 group I member 3 (Homo sapiens), sequence (Q14994 whole entry, looked up): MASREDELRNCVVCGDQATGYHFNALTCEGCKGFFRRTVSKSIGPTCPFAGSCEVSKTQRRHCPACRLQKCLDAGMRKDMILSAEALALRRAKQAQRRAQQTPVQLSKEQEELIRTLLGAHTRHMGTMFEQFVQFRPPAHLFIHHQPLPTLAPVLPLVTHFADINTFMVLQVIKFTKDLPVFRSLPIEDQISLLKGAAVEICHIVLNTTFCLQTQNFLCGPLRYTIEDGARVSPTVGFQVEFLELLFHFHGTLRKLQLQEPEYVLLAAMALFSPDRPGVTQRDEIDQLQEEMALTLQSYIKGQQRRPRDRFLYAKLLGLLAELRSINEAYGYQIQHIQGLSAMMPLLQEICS
Glucocorticoid receptor (Homo sapiens), sequence (P04150 whole entry, looked up): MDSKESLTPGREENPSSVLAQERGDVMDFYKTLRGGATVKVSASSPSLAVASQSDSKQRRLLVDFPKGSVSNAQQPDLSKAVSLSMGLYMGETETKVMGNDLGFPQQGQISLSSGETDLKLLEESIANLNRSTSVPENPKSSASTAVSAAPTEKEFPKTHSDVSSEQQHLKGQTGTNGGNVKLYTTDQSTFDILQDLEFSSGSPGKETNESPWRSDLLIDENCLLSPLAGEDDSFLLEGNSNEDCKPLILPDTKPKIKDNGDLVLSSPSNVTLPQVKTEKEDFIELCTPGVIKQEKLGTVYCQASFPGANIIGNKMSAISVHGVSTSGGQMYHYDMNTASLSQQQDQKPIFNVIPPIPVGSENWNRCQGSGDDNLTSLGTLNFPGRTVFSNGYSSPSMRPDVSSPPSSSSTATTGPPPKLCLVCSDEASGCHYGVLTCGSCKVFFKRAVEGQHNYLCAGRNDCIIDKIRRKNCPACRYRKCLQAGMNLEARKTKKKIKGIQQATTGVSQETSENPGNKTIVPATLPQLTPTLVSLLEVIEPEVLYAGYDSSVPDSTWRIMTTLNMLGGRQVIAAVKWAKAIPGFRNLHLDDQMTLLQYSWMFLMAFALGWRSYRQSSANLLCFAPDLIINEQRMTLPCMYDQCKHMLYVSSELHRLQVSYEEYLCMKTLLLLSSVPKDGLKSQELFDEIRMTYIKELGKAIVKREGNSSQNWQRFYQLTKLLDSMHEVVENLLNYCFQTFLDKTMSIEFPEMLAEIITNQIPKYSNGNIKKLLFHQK
Cytochrome P450 2D6 (Homo sapiens), sequence (P10635 whole entry, looked up): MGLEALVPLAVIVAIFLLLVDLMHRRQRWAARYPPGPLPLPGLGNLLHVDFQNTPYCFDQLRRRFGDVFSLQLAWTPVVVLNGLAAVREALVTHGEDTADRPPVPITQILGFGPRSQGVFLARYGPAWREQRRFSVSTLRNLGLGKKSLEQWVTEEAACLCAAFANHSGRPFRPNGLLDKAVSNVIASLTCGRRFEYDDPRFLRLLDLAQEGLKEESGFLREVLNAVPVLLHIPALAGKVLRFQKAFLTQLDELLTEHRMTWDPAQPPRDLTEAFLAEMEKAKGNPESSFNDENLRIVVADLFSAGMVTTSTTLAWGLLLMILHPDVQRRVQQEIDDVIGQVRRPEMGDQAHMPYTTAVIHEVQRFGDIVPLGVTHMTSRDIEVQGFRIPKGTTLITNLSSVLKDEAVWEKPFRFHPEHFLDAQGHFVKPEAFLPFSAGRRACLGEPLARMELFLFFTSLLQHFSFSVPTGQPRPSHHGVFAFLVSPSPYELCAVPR
Cytochrome P450 2C9 (Homo sapiens), sequence (P11712 whole entry, looked up): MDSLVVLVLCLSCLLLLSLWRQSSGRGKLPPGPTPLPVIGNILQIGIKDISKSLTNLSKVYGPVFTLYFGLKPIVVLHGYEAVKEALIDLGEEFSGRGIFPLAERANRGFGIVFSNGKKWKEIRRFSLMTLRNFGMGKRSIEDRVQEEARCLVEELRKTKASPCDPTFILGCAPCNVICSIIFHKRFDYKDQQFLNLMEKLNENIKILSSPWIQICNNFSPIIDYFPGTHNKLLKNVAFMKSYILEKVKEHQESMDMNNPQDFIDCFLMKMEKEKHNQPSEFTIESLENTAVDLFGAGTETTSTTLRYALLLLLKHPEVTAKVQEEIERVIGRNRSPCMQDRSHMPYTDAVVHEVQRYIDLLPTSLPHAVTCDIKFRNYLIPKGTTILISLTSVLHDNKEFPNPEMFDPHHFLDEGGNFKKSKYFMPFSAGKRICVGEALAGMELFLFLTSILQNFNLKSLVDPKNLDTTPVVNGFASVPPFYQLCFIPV
Dual specificity protein kinase CLK4 (Homo sapiens), sequence (Q9HAZ1 whole entry, looked up): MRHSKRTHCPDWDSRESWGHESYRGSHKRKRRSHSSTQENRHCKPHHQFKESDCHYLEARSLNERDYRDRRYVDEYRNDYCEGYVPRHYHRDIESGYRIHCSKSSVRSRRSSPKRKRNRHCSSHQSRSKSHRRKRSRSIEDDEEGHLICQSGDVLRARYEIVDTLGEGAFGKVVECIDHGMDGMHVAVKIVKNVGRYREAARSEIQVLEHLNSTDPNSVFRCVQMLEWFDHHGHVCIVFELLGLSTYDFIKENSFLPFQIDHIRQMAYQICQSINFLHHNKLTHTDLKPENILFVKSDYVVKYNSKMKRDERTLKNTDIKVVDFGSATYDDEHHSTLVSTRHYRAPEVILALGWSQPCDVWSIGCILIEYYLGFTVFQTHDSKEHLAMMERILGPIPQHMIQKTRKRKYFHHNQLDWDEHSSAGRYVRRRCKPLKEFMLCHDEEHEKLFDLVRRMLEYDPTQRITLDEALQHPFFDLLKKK
Cytochrome P450 3A4 (Homo sapiens), sequence (P08684 whole entry, looked up): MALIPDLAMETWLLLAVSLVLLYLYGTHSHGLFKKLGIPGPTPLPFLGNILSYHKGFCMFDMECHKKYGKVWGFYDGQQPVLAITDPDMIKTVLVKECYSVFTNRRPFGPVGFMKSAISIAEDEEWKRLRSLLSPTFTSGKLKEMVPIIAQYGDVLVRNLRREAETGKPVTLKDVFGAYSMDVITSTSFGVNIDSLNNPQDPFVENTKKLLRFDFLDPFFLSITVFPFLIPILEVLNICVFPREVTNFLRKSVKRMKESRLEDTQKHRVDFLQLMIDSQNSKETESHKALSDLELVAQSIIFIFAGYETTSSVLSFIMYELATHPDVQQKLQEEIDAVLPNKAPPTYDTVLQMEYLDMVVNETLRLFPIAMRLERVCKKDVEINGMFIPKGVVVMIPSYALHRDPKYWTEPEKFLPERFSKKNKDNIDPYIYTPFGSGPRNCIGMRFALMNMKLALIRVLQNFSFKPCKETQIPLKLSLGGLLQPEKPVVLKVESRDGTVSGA

As to `COc1ccccc1-c1nc(NC2CC2)c2ccccc2n1`, the outcome in assay [1] was inactive. The Potency in [2] is > 46 µM. In addition, the Potency entry in assay [3] and in assay [4] was “inactive” each time.
As to `COc1ccc(-c2nc3cnc(N4CCN(C)CC4)nc3n(CCc3ccccc3)c2=O)cc1`, in assay [2], the Potency is > 9.22 µM. Besides, the Potency entry in assay [5] and in assay [4] was “inactive” in each case.
As for `CC(=O)NCCNc1nc(-c2cccc(C#N)c2)nc2ccccc12`, the compound was classed as inactive in [1]. The Potency in assay [2] was > 46 µM. Further, the Potency entry in assay [3] and in [4] was “inactive” in each case.
Turning to `COc1ccc2[nH]cc(CCNc3ncncc3-c3cccc(C#N)c3)c2c1`, the call in [1] was inactive. In addition, the Potency in assay [2] is > 46 µM. Further, the Potency entry in [3] and in assay [4] was “inactive” each time.
In the case of `CC(C)=CCCC(C)=CCCC(C)=CCCC=C(C)CCC=C(C)CCC=C(C)C`, the outcome in assay [6], in assay [7], in [9], in assay [10], in assay [13] and in assay [16] was inactive. Moreover, the compound was classed as inactive in [18] and in assay [19]. Besides, the Potency entry in assay [8], in assay [11], in assay [12], in assay [14] and in assay [17] was “inactive” in each case. Also, the max response in assay [15] is -1.5%.
As for `Cc1cccc(CNc2ncncc2-c2ccccc2C)c1`, the result in assay [1] was inactive. The Potency in assay [2] is > 46 µM. Further, the Potency result in assay [3], in [5] and in assay [4] was “inactive” in each case.
Take `CCCCCCC/C=C/C(=O)CCc1ccc(O)c(OC)c1`: the outcome in assay [6], in assay [7], in assay [9], in assay [10], in assay [13] and in [16] was inactive. For the same compound, the compound was classed as inactive in assay [18] and in assay [19]. Besides, the Potency entry in assay [8] was “inactive”. The Potency in assay [20] was 14.1 µM (active); in assay [11], 10 µM (active); in assay [12], 25.1 µM (active); in [14] it was 25.1 µM (active). The max response in assay [15] was 6.04%.
As to `COc1cccc(-c2ccc3ncnc(N4CCNCC4)c3c2)c1`, the Potency in [2] is > 46 µM. Moreover, in [3], the Potency result was “inactive”.
Consider `Cc1nc2cnc(N3CCN(C)CC3)nc2n(CCc2ccccc2)c1=O`, for which the outcome in [1] was inactive. In [2], the Potency is > 9.22 µM. Besides, the Potency result in [3], in [5] and in [4] was “inactive” each time.
In the case of `COc1ccccc1CNc1ncncc1-c1ccc2c(c1)OCO2`, the compound was called inactive in [1]. Moreover, in [2], the Potency is > 46 µM. In addition, the Potency result in [3] and in [4] was “inactive” in each case.
With `Clc1ccccc1-c1nc(Nc2ccncc2)c2ccccc2n1`, in [1], the outcome was inactive. Moreover, the Potency result in assay [3] is “inactive”. Also, in assay [5], the Potency was 10 µM (active).
For the compound `CC(=O)OC1CC2CCC1(C)C2(C)C` (stereo unspecified), the Potency result in assay [4], in assay [8], in assay [11], in assay [12], in assay [14] and in [17] was “inactive” each time. Moreover, the outcome in [6], in assay [7], in assay [9], in assay [10], in assay [16] and in [18] was inactive. Moreover, in assay [19], the compound was called inactive. In assay [15], the max response was 3.9%.
For the compound `c1ccc2c(NCCN3CCOCC3)nc(-c3ccoc3)nc2c1`, the result in assay [1] was inactive. Further, the Potency in [2] is > 46 µM. In addition, the Potency entry in assay [3], in [5] and in [4] was “inactive” throughout.
